Molecules are shown by their SMILES. This is part of a sample that, as a whole, favours compounds with a hit. Of some 83,000 tested, about 20% had one in any assay.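 Testing used 96-well plates and a 48-hour single-concentration exposure. Example: -40 means 40% of the starting cells died.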 A number with no mark means an inactive call. Activity calls are given as the source filed them. The calls were made as follows: active = growth percent below 10; inactive = the rest.

One test concerns NCI-H322M lung. Description: NCI-60 one-dose screen, 48 h (100 = growth as untreated, 0 = no growth, -100 = all killed). The settings on record: 10 µM.
For `COc1cc2nc(Nc3cccc(NC(C)=O)c3)nc(N)c2cc1OC`, the growth was 120%.

`COc1ccc(-c2nc3sc(C4CC4)nn3c2/C=C2/C(=O)Nc3ccc(OC)cc32)cc1`: the growth was 61.6%.

With `Cc1cc(N(CCCNc2ccnc3cc(Cl)ccc23)Cc2cccs2)nc(Cl)n1`, the growth was 72.9%.

`O=C1OCC2=C1C(c1cccc(Br)c1)c1cc3c(cc1N2CCO)CCC3` (stereo not drawn): the growth was 36.8%.

Turning to `COc1ccc(/C=C2/CN(C(=O)c3ccc(C)cc3)C/C(=C\c3ccc(OC)cc3)C2=O)cc1`, the growth was 90.2%.

In the case of `Cc1ccc(C(=O)Nc2cccc(F)c2)cc1NC(=O)C1(c2ncnc3[nH]ccc23)CC1`, the growth is 116%.

In the case of `Clc1ccccc1N=Cc1ccc2c(c1)OCO2`, the growth was 110%.

On to `CC12O[C@H](C[C@@H](OC(=O)c3ccccc3)[C@H]1O)n1c3ccccc3c3c4c(c5c6ccccc6n2c5c31)C(=O)NC4=O`, for which the growth was 83.1%.

`CCN(CC)CCNc1ccc(CO)c2oc3cc(Cl)ccc3c(=O)c12`: the growth was 97.4%.

For `N#Cc1ncc(-c2cc(F)c(F)c(F)c2)c(NC2CCCCCC2)n1`, the growth is 105%.

In the case of `CC/C(C)=C(\C)C(=O)O`, the growth is 89.5%.

As for `CC(=O)N1N=C(c2ccc(Cl)cc2)CC1c1sc(Cl)nc1Cl` (stereo not drawn), the growth was 62.9%.

Consider `Nc1ncn(C2OC(CO)C(O)C2O)c(=O)n1` (stereo not drawn), for which the growth was -0.0643% (active).

For the molecule `Nc1c(C(=O)Nc2cccc(Br)c2)sc2nc3c(cc12)C(O)CCC3` (stereo not drawn), the growth is 48.8%.

`Oc1[nH]c2ccc(Cl)cc2c1/C=c1/ccc2c(c1)N=C(c1cccs1)N=2`: the growth is 78.4%.

Consider `Clc1cc2c(c(CSc3nc4ccccc4n4cccc34)c1)OCOC2`, for which the growth was 83.2%.

For the molecule `O=C1NC(=O)c2ncccc21`, the growth was 106%.

For the molecule `NC1=NC(=O)C(c2ccccc2)(c2ccccc2)S1`, the growth was 111%.

As for `Cn1c([N+](=O)[O-])cnc1/C=C1\Oc2cc(Cl)ccc2C1=O`, the growth was 60.4%.

`c1ccc(C(NC2CC3CCC2C3)c2ccccc2)cc1` (stereo not drawn): the growth was 101%.

With `COc1cc(/C=C2\Oc3cc(OCC(=O)c4ccccc4)ccc3C2=O)cc(OC)c1OC`, the growth was 126%.

As to `CC1(C)Cc2c(sc3ncn4nc(-c5ccc(O)cc5)nc4c23)CO1`, the growth was 90.4%.

In the case of `O=C(N/N=C/c1cc2ccccc2c2ccccc12)c1cc(O)c(O)c(O)c1`, the growth was 74.6%.

Consider `CCOC(=O)c1ccoc1`, for which the growth was 85.1%.

With `O=[P@@]1(c2ccccc2)O[C@H](COCc2ccccc2)[C@@H](OCc2ccccc2)[C@H](OCc2ccccc2)[C@H]1O`, the growth was 86.9%.

On to `CN(C)CCN1C(=O)c2cccc3c(-c4ccc5ncn(C6CCCCC6)c5c4)ccc(c23)C1=O`, for which the growth is 25.3%.

As for `CN(C)c1ccc(N=C2C=CC(=O)c3ccccc32)cc1`, the growth is 14.9%.

As for `CC(=O)CSC(C)=O`, the growth was 104%.

For the molecule `COc1ccc(Nc2ccnc(NCCNc3ccnc4cc(Cl)ccc34)n2)cc1`, the growth was 64.7%.

Regarding `N=C(N)c1ccc(-c2ccc(-c3cccs3)s2)cc1`, the growth was 2.2% (active).

Turning to `CC(C)(Cl)CCC1=C(Cl)C(=O)c2ccccc2C1=O`, the growth is 100%.

For `CCOCCOCCOCCOCCOCCOCCOCCOCCOCCO` (tested in a mixture with another compound), the growth is 51.4%.

`CCCCCCCCCCCCCC[n+]1ccc(C(N)=O)cc1`: the growth is 58.8%.

For `COc1ccc(-c2nc(-c3nc4ccc(OC)cc4[nH]3)cc3c2[nH]c2ccccc23)cc1`, the growth was 48.2%.

For `COc1ccc(Oc2nc(NC3CCCC3)nc(Sc3ccc(OC)cc3)n2)cc1`, the growth is 90.5%.

On to `COc1cc2cc3c(nc2cc1OC)CCN3Cc1ccc(NC(=O)Nc2cc(C(F)(F)F)cc(C(F)(F)F)c2)cc1`, for which the growth was 72.5%.

Consider `CCCCCC(=O)c1ccc(OCCCN2CCN(C(=O)OCC)CC2)cc1`, for which the growth was 119%.

Take `COc1ccc(-c2cc(/C=C/C(=O)c3cc(OC)c(OC)c(OC)c3)[nH]n2)cc1OC`: the growth is 1.57% (active).

With `COc1cccc(-c2cc(-c3cccc(NS(C)(=O)=O)c3)nc(N)c2C#N)c1O`, the growth was 34.6%.

The subject of a further test is HOP-62 NSCLC. The test is described as above. The following applies: 10 µM.
Regarding `COc1cc2nc(Nc3cccc(NC(C)=O)c3)nc(N)c2cc1OC`, the growth was 94.4%.

As to `COc1ccc(-c2nc3sc(C4CC4)nn3c2/C=C2/C(=O)Nc3ccc(OC)cc32)cc1`, the growth was 80.9%.

In the case of `Cc1cc(N(CCCNc2ccnc3cc(Cl)ccc23)Cc2cccs2)nc(Cl)n1`, the growth is 41.1%.

With `O=C1OCC2=C1C(c1cccc(Br)c1)c1cc3c(cc1N2CCO)CCC3` (stereo not drawn), the growth is 28.4%.

As to `COc1ccc(/C=C2/CN(C(=O)c3ccc(C)cc3)C/C(=C\c3ccc(OC)cc3)C2=O)cc1`, the growth is 89.7%.

For `Cc1ccc(C(=O)Nc2cccc(F)c2)cc1NC(=O)C1(c2ncnc3[nH]ccc23)CC1`, the growth is 67.4%.

`Clc1ccccc1N=Cc1ccc2c(c1)OCO2`: the growth was 110%.

Take `CC12O[C@H](C[C@@H](OC(=O)c3ccccc3)[C@H]1O)n1c3ccccc3c3c4c(c5c6ccccc6n2c5c31)C(=O)NC4=O`: the growth was 33.4%.

`CCN(CC)CCNc1ccc(CO)c2oc3cc(Cl)ccc3c(=O)c12`: the growth was 88.4%.

With `N#Cc1ncc(-c2cc(F)c(F)c(F)c2)c(NC2CCCCCC2)n1`, the growth is 100%.

`CC/C(C)=C(\C)C(=O)O`: the growth was 95%.

As to `CC(=O)N1N=C(c2ccc(Cl)cc2)CC1c1sc(Cl)nc1Cl` (stereo not drawn), the growth was 103%.

`Nc1ncn(C2OC(CO)C(O)C2O)c(=O)n1` (stereo not drawn): the growth was -23% (active).

Regarding `Nc1c(C(=O)Nc2cccc(Br)c2)sc2nc3c(cc12)C(O)CCC3` (stereo not drawn), the growth is 38.1%.

Consider `Oc1[nH]c2ccc(Cl)cc2c1/C=c1/ccc2c(c1)N=C(c1cccs1)N=2`, for which the growth was 83.1%.

Turning to `Clc1cc2c(c(CSc3nc4ccccc4n4cccc34)c1)OCOC2`, the growth is 88.2%.

As for `O=C1NC(=O)c2ncccc21`, the growth is 109%.

As for `NC1=NC(=O)C(c2ccccc2)(c2ccccc2)S1`, the growth is 98.1%.

As for `Cn1c([N+](=O)[O-])cnc1/C=C1\Oc2cc(Cl)ccc2C1=O`, the growth was 16.5%.

Consider `c1ccc(C(NC2CC3CCC2C3)c2ccccc2)cc1` (stereo not drawn), for which the growth was 97.2%.

Take `COc1cc(/C=C2\Oc3cc(OCC(=O)c4ccccc4)ccc3C2=O)cc(OC)c1OC`: the growth was 2.36% (active).

Turning to `CC1(C)Cc2c(sc3ncn4nc(-c5ccc(O)cc5)nc4c23)CO1`, the growth was 79.2%.

`O=C(N/N=C/c1cc2ccccc2c2ccccc12)c1cc(O)c(O)c(O)c1`: the growth is 54.5%.

Take `CCOC(=O)c1ccoc1`: the growth was 97.8%.

As for `O=[P@@]1(c2ccccc2)O[C@H](COCc2ccccc2)[C@@H](OCc2ccccc2)[C@H](OCc2ccccc2)[C@H]1O`, the growth was 7.83% (active).

Regarding `CN(C)CCN1C(=O)c2cccc3c(-c4ccc5ncn(C6CCCCC6)c5c4)ccc(c23)C1=O`, the growth was 23.4%.

On to `CN(C)c1ccc(N=C2C=CC(=O)c3ccccc32)cc1`, for which the growth is 82.5%.

On to `CC(=O)CSC(C)=O`, for which the growth was 101%.

With `COc1ccc(Nc2ccnc(NCCNc3ccnc4cc(Cl)ccc34)n2)cc1`, the growth is 74.6%.

In the case of `N=C(N)c1ccc(-c2ccc(-c3cccs3)s2)cc1`, the growth was 86.6%.

For `CC(C)(Cl)CCC1=C(Cl)C(=O)c2ccccc2C1=O`, the growth was 59%.

Consider `CCOCCOCCOCCOCCOCCOCCOCCOCCOCCO` (tested in a mixture with another compound), for which the growth was 24.4%.

As to `CCCCCCCCCCCCCC[n+]1ccc(C(N)=O)cc1`, the growth was 10.5%.

Turning to `COc1ccc(-c2nc(-c3nc4ccc(OC)cc4[nH]3)cc3c2[nH]c2ccccc23)cc1`, the growth was 53.9%.

Regarding `COc1ccc(Oc2nc(NC3CCCC3)nc(Sc3ccc(OC)cc3)n2)cc1`, the growth was 75.7%.

For the molecule `COc1cc2cc3c(nc2cc1OC)CCN3Cc1ccc(NC(=O)Nc2cc(C(F)(F)F)cc(C(F)(F)F)c2)cc1`, the growth was 97.5%.

With `CCCCCC(=O)c1ccc(OCCCN2CCN(C(=O)OCC)CC2)cc1`, the growth is 108%.

`COc1ccc(-c2cc(/C=C/C(=O)c3cc(OC)c(OC)c(OC)c3)[nH]n2)cc1OC`: the growth was -27% (active).

Take `COc1cccc(-c2cc(-c3cccc(NS(C)(=O)=O)c3)nc(N)c2C#N)c1O`: the growth was 52.1%.
